D1 potentiator: enhances dopamine response at the human D1 receptor. HEK293 TREx D1 cells, calcium flux, dopamine EC20 potentiation. P21728. AID 504651. hit rate 0.036% among 360,000. potentiation, % at 10 µM; in the data active = potentiation above about 30%; note: 0% is about no effect
USP2a block: blocks human ubiquitin-specific protease USP2a; USP2 core, Ub-CHOP2 coupled fluorogenic reporter, 485/531; AID 463254; hit rate 0.01% among 330,000; Potency, µM (doses to about 38.3 µM), inactives show at the highest dose activity change, negative = inhibition, hits mostly inhibitors;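 note: potency is the fitted concentration of half-maximal effect; plate controls were DMSO wells for no effect and full inhibition by NEM control for full effect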
Target sequence (O75604 whole entry, looked up): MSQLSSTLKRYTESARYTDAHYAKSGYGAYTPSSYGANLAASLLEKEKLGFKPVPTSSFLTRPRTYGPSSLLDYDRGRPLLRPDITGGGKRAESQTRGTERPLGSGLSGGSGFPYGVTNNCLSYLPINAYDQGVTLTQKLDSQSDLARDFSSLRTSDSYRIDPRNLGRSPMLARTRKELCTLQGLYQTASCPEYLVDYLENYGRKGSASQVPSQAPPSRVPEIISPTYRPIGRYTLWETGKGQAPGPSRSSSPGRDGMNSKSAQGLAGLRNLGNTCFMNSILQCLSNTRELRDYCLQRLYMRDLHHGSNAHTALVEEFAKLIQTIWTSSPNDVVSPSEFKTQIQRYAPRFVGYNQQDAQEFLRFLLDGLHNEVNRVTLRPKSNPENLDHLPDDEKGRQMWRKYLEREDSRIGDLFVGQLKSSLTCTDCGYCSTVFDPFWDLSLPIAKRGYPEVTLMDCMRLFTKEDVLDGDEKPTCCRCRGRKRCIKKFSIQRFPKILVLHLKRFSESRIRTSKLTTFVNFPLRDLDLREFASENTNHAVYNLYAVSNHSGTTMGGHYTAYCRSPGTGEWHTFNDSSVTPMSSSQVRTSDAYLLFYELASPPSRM
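Deubiquitinase activity read as fluorescence (485/531 nm) after Ub-CHOP2 cleavage activates the enterokinase reporter on its substrate; USP2 core 10nM, Ub-CHOP2 and substrate 25nM each, 30min compound preincubation then 60min RT; data normalized to NEM, curves fitted.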
D1 ag: human D1 receptor agonism; P21728; HEK293 T-REx D1 cells, calcium flux, agonist mode; AID 504660; hit rate 1% among 360,000; activation, % at 2 µM; in the data active = activation above about 30%; note: 0% is about no effect
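Tetracycline-induced HEK293 TREx D1 cells, force-coupled to calcium signalling, were dye-loaded with a no-wash calcium kit. Compound was pin-added after a 10 s baseline. Fluorescence was read kinetically at 1 cycle/s for 180 s, with calcium rises flagged as agonism.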
GALK inhibitor: blocks human galactokinase activity; Purified GALK, Kinase-Glo residual ATP luminescence; Potency, µM (highest dose often 57.5 µM), for inactives: at the highest dose activity change, negative = inhibition, most hits filed as inhibitors; hit rate 0.007% among 270,000; note: potency is the fitted concentration of half-maximal effect; % is set by controls: 0 for no effect and ±100 for the full control effect
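The enzyme phosphorylates galactose (100 uM) using ATP (35 uM); inhibition is detected as higher residual ATP, quantified by bioluminescence after 1 h reaction at room temperature, pH 8.0.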
Eya2 inh: blocks the phosphatase activity of human Eya2. O00167. recombinant Eya2, OMFP fluorescence dephosphorylation (OMFP is methylfluorescein phosphate). Potency, µM (highest dose often 76.9 µM), inactives show at the highest dose activity, negative = inhibition, usual class: inhibitors. hit rate 0.006% among 330,000. AID 488837; note: potency is the fitted concentration of half-maximal effect; % is set by controls: 0 for no effect and ±100 for the full control effect
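Eya2 (0.2 uM) preincubated 10 min at ambient with compound, then OMFP substrate added at 50 uM; 10 min reaction in 50 mM HEPES pH 7.5, 50 mM NaCl, 5 uM MgCl2, 0.05% BSA, 1 mM DTT. Fluorescence read at Ex 485/Em 525 nm.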
D1 antag: antagonists of human D1 dopamine receptor; hit rate 3.2% among 360,000; P21728; activity change, negative = inhibition, % at 10 µM; AID 504652; HEK293 TREx D1 cells, calcium flux, dopamine EC80; stronger effect = lower value; in the data active = activity change below about -30%; note: % is set by controls: 0 for no effect and ±100 for the full control effect
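Tetracycline-induced HEK293 Trex D1 cells, force-coupled to calcium, dye-loaded; compounds added and read 180 s, then EC80 dopamine added and calcium flux tracked kinetically another 180 s.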
* marks the source's active call; other numbers are inactive results; x = no result given; ! = a repeat was not active. Hits are enriched below; roughly 3.9% of the tested compounds scored in any of these assays. Unless noted, calls come from the whole dose curve; as a rule, active = well fitted inhibition curve with a large enough effect; inconclusive = small, poorly fitted or top-dose-only effect, or effect the other way; inactive = flat fitted curve, though single readings scatter.

SMILES	D1 potentiator	USP2a block	D1 ag	GALK inhibitor	Eya2 inh	D1 antag
O=C(/C=C/c1ccc2c(c1)OCO2)NCCSCc1ccc(Cl)cc1Cl	-5	4%	20	-1%	14%	-26
Fc1cccc(Cl)c1CSc1nnc(CNc2ccccc2)o1	-12	-7%	0	0%	2%	-41*
CN(C)CCCNC(=S)Nc1ccc(-c2ccccc2)cc1	-3	1%	34*	-2%	0%	-7
O=[N+]([O-])c1ccc(NC(=S)N2CCCC2)cc1	-4	2%	3	-3%	1%	-10
CCOC(=O)C(=O)c1csc(NC(=O)CCSc2ccc(C)cc2)n1	-1	-1%	4	8%	-11%	-79*
Cc1ccc(NC(=O)Nc2ccc(F)c(Cl)c2)cc1	-8	0%	4	0%	-10%	x
O=C(CCCN1C(=O)S/C(=C\C=C\c2ccccc2)C1=O)Nc1ccc(C(=O)O)cc1	-1	2%	0	14%	0%	-9
CCCCN(CC)C(=O)c1cc2c(=O)n3cccc(C)c3nc2n1C	-5	x	0	x	x	-18
N=c1c2c(-c3ccccc3)c(-c3ccccc3)n(Cc3ccccc3)c2ncn1CCCn1ccnc1	2	-4%	118*	2%	-14%	-10
NS(=O)(=O)c1ccc(CCNC(=O)CCCNC(=O)c2ccc(Cl)cc2)cc1	1	1%	0	15%	-4%	-33*
Cc1cc(C)n(-c2nc3ccccc3nc2Nc2ccc(Cl)c(C(=O)OC(C)C)c2)n1	-4	x	2	x	x	8
COc1cc([N+](=O)[O-])ccc1NC(=O)Nc1ccc2c(c1)OCCO2	-7	1%	1	-2%	-5%	7
Cc1cccc(OCC(=O)Nc2cccc3cccnc23)c1C	1	x	5	x	x	-45*
O=C(CSc1cn(CC(=O)N2CCCC2)c2ccccc12)Nc1ccccc1C(F)(F)F	-7	x	0	x	x	-44*
CC(=O)Nc1ccc(S(=O)(=O)Nc2nc3ccccc3nc2Nc2ccc3ccccc3c2)cc1	-3	-4%	5	-3%	-4%	-2
Cc1c(Cl)cccc1NC(=O)Nc1nnc(N2CCCCCC2)s1	-1	x	-1	x	x	-8
C1=C(CCNc2ncnc3c2[nH]c2ccccc23)CCCC1	-5	-1%	20	-1%	-11%	-34*
c1ccc(C2CNCCc3ccccc32)cc1 (configuration not stated)	-19	4%	15	-2%	-20%	-42*
CCOC(=O)/C=C/C(=O)OCC(=O)Nc1ccc([N+](=O)[O-])cc1	-6	2%	9	-2%	-5%	-33*
Cc1ccc(C(=O)N(Cc2nnc(-c3ccc(Cl)cc3)o2)C2CC2)o1	2	0%	-1	x	7%	1
Cc1cc(C)cc(NC2=C(c3ccccc3)C(=O)c3ccccc32)c1	1	x	1	x	x	-23
Cc1n[nH]c(C)c1CCCCOc1ccccc1	-8	0%	15	10%	-18%	-32*
O=C(Nc1ccc2c(c1)OCO2)N1CCN(c2ccccc2Cl)CC1	-8	0%	9	0%	-22%	-26
COCCNC(=O)c1ccc2c(=O)n(CCc3ccccc3)c(SCC(=O)CC(=O)OC)nc2c1	-5	x	1	x	x	-34*
Cc1ccc(-n2nc3c(=O)n(C(C)C(=O)NCc4ccco4)nc(C)c3c2C)cc1 (configuration not stated)	-4	0%	0	-5%	12%	-35*!
SMILES	D1 potentiator	USP2a block	D1 ag	GALK inhibitor	Eya2 inh	D1 antag
O=C(Nc1cccc(-c2nc3cc(Cl)ccc3o2)c1)c1ccc(F)cc1	-7	x	1	x	x	-18
COc1cc(NC(=O)NCCN2CCN(c3ccc(Cl)cc3)CC2)ccc1C	-7	2%	64*	-2%	-10%	-18
Cc1ccc(-c2cn(-c3cccc(Cl)c3)c(S(=O)(=O)CC(=O)Nc3ccccc3F)n2)cc1	2	x	3	x	x	-19
O=C(NCCCN1CCN(c2ccccc2)CC1)c1ccc2nc(Cc3ccccc3)oc2c1	-3	x	32*	x	x	-60*
COc1ccc(C(=O)N(Cc2ccc(N(C)C)cc2)Cc2ccco2)cc1Cl	1	x	2	x	x	-22
O=C(CSc1nnc(CNc2ccc(F)cc2)o1)OC1CCCCC1	0	3%	2	3%	4%	-31*
O=C(CSc1ccc(-c2ccc(Br)cc2)nn1)N1CCOCC1	-1	3%	4	8%	-9%	-2
Cc1nc2c3ccccc3nc(NNC(=O)CCC(=O)N3CCCC(C)C3)n2n1 (configuration not stated)	-5	-1%	0	-7%	3%	-33*
Cc1ccc(-c2nn3c(=O)cc(CN4CCN(C(=O)c5ccc(C(C)(C)C)cc5)CC4)nc3s2)cc1	5	x	0	x	x	-5
Cc1ccc2c(c1)N(CC(=O)NCc1cccc(Cl)c1)C(=O)c1cccnc1O2	1	x	-1	x	x	0
Cc1ccc(-n2ccnc(NCCc3ccc(S(N)(=O)=O)cc3)c2=O)cc1C	-4	x	1	x	x	-4
CCOC(=O)c1c(NC(=O)c2nc(SCC)ncc2Cl)sc2c1CCCC2	-2	x	3	x	x	-4
Cc1ccc(NC(=O)CSc2nccn2C2CCCC2)cc1Cl	2	x	1	x	x	-7
CCOCCCNC(=O)CCc1nnc2ccc(N3CCN(c4cccc(OC)c4)CC3)nn12	-3	x	1	x	x	-3
CCOc1ccc(C(=O)C(CCC(CN(C)C)C(=O)c2ccc(OCC)cc2)CN(C)C)cc1 (configuration not stated)	-10	3%	36*	0%	-3%	13
C/C(=N\NC(=S)NCc1ccccc1)c1ccc(C#N)cc1	-1	0%	0	-1%	-8%	-33*
Cc1ccc2sc(N(Cc3cccnc3)C(=O)CCS(=O)(=O)c3ccccc3)nc2c1C	-2	x	31*	x	x	x
CCn1c(SCC(=O)Nc2ccc3c(c2)OCO3)nnc1-c1cnccn1	-8	4%	0	-2%	-9%	-32*
CC(C(O)c1ccc(O)cc1)N1CCC(Cc2ccccc2)CC1 (configuration not stated)	-3	-1%	7	0%	-11%	-50*
Cc1ccc(NC(=O)C(=S)NCc2ccco2)cc1	-8	1%	5	-2%	-5%	5
CCN(CC)CCNC(=O)c1ccc(CSc2nc3ccncc3n2Cc2cccc(F)c2)cc1	-2	x	-1	x	x	-4
Cc1ccc(-c2cc3nc(-c4ccccc4)cc(C(F)(F)F)n3n2)cc1	2	x	1	x	x	-5
O=C1NC(c2ccc(Br)cc2)Nc2ccccc21 (configuration not stated)	-4	1%	-2	5%	-2%	-32*
